Screening results (PubChem BioAssay)
Shown are actives, neighbours in structure and some others; about 3.3% of the full set was active somewhere.
Statin myotox sup – suppression of simvastatin myotoxicity. C2C12 myotubes + simvastatin, ATP luminescence, 48 h; scaled: DMSO 0, geranylgeraniol control 100. rescue of ATP level, % at 7.49 µM. 0.78% of 330,000 active. AID 602340;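 active = mean ATP rescue above about 67%, or every replicate alone reaching that limit, limit read from the data, passing the limit was not always enough; inconclusive = no clear call, values can overlap the other calls; inactive = mean under the limit and some replicate under it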;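 also: myotubes were challenged with 10 µM simvastatin during compound exposure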
Wnt act – activators of Wnt/beta-catenin signaling; Wnt/beta-catenin reporter cell assay, activator, plate reader; activation, % at 9.35 µM; 1.2% of 300,000 active; in the data active = activation above about 30%, passing the limit was not always enough; inconclusive = no clear call, values can overlap the other calls;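 also: 0% = neutral control wells and 100% = positive control wells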
esBAF inh – blocks esBAF chromatin remodeling in mouse ES cells | Bmi1-luciferase knock-in reporter, 24 h; 100% = twice the neutral-well signal | 2% of 350,000 active | reporter increase, % at 12.5 µM | AID 602393; in the data active = activation above about 40%; inconclusive = no clear call, values can overlap the other calls;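 also: 0% = median of the plate's neutral control wells and 100% = double that signal; a rise in the Bmi1 reporter signal indicates esBAF inhibition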
FXN GAA850 act – frataxin GAA850 promoter activation; HEK293 lucGAA850 FXN promoter luciferase reporter, 24 h; percent of 10 µM SAHA response; activation, % at 6 µM; 0.56% of 360,000 active;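 active = activation above the average of all compounds screened plus 3 SD, cutoff fixed separately per campaign, cut at about 7.5% in these data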;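 also: 0% = DMSO wells and 100% = 10 µM SAHA wells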
MITF TRPM1 HTS – increases MITF-driven TRPM1 promoter luciferase signal; SK-MEL-5 TRPM1-promoter luciferase, 24 h; % of positive control, neutral wells = 0; activation, % at 12.5 µM; 0.75% of 300,000 active; AID 588334;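 active = mean activation of at least 80% with every replicate also reaching 80%; inconclusive = mean reaches 80% but some replicate falls short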;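 also: 0% = neutral control wells and 100% = parthenolide positive control wells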
Numbers without * were called inactive.

What do the screens show for `C=C(C)CNC(=O)c1ccc2nc(Cc3ccc(OC)cc3)oc2c1`?
Statin myotox sup: 3; Wnt act: 17; esBAF inh: 66*; FXN GAA850 act: 5

What do the screens show for `COc1ccc(CN(C)C[C@H]2Oc3ccc(NS(=O)(=O)c4ccc(F)cc4)cc3CC(=O)N([C@H](C)CO)C[C@H]2C)cc1`?
Statin myotox sup: 69*; esBAF inh: -4

What do the screens show for `Cc1cccc(OCc2ccc(C(=O)N3CCOCC3)o2)c1`?
Statin myotox sup: 5; Wnt act: 0; esBAF inh: 7; FXN GAA850 act: -1; MITF TRPM1 HTS: -5

Results for N#Cc1ccc(C(=O)NCC(c2ccco2)N2CCCCC2)cc1 (stereo not given) ?
Statin myotox sup: 124*; Wnt act: -3; esBAF inh: 5; FXN GAA850 act: 1; MITF TRPM1 HTS: 5

How did C[C@H](CO)N1C[C@H](C)[C@H](CN(C)Cc2ccncc2)Oc2ncc(C#Cc3ccncc3)cc2C1=O do in these assays?
Statin myotox sup: 22; esBAF inh: 0

How did CSc1ccc(N2C(=O)NC3(CCCCC3)C2=O)cc1 do in these assays?
Statin myotox sup: -15; Wnt act: 18; esBAF inh: 62*; FXN GAA850 act: 5; MITF TRPM1 HTS: 35

How did C[C@H]1CCCCO[C@H](CN(C)Cc2ccc(Cl)c(Cl)c2)[C@@H](C)CN([C@@H](C)CO)C(=O)c2cc(NC(=O)Cc3ccccc3)ccc2O1 do in these assays?
Statin myotox sup: -26; esBAF inh: 1

Results for N#Cc1ccc(OCC(=O)NC2CCCCCC2)cc1 ?
Statin myotox sup: -10; Wnt act: 2; FXN GAA850 act: 3; MITF TRPM1 HTS: 8

How did CC(C)NC(=O)N1CC[C@@H]2[C@H]1c1cc(-c3ccccc3)ccc1N(C)[C@H]2CO do in these assays?
Statin myotox sup: 2; esBAF inh: 2

Results for CC(c1ccco1)N(C(=O)c1ccccc1F)c1ccccn1 (stereo not given) ?
Wnt act: 4; FXN GAA850 act: 2; MITF TRPM1 HTS: -12

What do the screens show for `COc1ccc(C(=O)/C=C/c2ccccc2)c(O)c1`?
Statin myotox sup: 8; Wnt act: 0; esBAF inh: 27; FXN GAA850 act: 3

Results for Cn1cnnc1SCC(=O)N1CCC(Cc2ccccc2)CC1 ?
Statin myotox sup: 99*; esBAF inh: 1; FXN GAA850 act: -2; MITF TRPM1 HTS: 10

What do the screens show for `C/C=C/c1ccc2c(c1)O[C@@H](CN(C)C(=O)C1CC1)[C@@H](C)CN([C@@H](C)CO)S2(=O)=O`?
Statin myotox sup: 31; esBAF inh: 12

Results for C[C@H]1CN([C@@H](C)CO)C(=O)c2cc(NC(=O)Cc3ccccc3)ccc2O[C@H]1CN(C)Cc1ccc(C(=O)O)cc1 ?
Statin myotox sup: 11; esBAF inh: 1

How did COc1ccccc1C(=O)Nc1ccc2c(c1)OC[C@H](C)N(C(C)=O)C[C@H](C)[C@@H](OC)CN(C)C2=O do in these assays?
Statin myotox sup: 21; esBAF inh: -1

How did c1ccc(CSc2nnc(NC3CCCCC3)s2)cc1 do in these assays?
Wnt act: 42*; FXN GAA850 act: 4

How did Cc1ccc(-n2c(COc3ccccc3)nnc2SCC(=O)O)cc1 do in these assays?
Statin myotox sup: -4; Wnt act: 62*; esBAF inh: -1; FXN GAA850 act: 0

What do the screens show for `CC(=O)c1ccc(-n2c(-c3cc(-c4ccco4)[nH]n3)n[nH]c2=S)cc1`?
Statin myotox sup: 84*; Wnt act: -1; esBAF inh: 5; FXN GAA850 act: 2; MITF TRPM1 HTS: 0

What do the screens show for `O=C(Nc1ccc(F)cc1)c1cc2ccccc2o1`?
Statin myotox sup: 9; Wnt act: 16; esBAF inh: 47*; FXN GAA850 act: 5; MITF TRPM1 HTS: 45

Results for CNc1nc(-c2ccc([N+](=O)[O-])cc2)cs1 ?
Wnt act: 19; esBAF inh: 45*; FXN GAA850 act: 2; MITF TRPM1 HTS: 90*

Results for CCOC(=O)c1c(NC(=O)Cc2cccs2)sc(C(=O)NC2CCCC2)c1C ?
Statin myotox sup: -108; Wnt act: 1; esBAF inh: -4; FXN GAA850 act: 1; MITF TRPM1 HTS: 1
